Laboratory results as given in PubChem BioAssay (NCI).
Several values for one entry are separate records, joined by “and”; a condition that tells them apart may be missing. Identical values can stand only once. This is part of a sample that, as a whole, favours compounds with a hit. Of some 83,000 tested, about 20% had one in any assay.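 Step 1: grow cells in 96-well plates. Step 2: add test compound at a single concentration. Step 3: incubate 48 h. Step 4: record percent growth.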 Values without a mark were called inactive. Activity calls are given as the source filed them. Rule for the calls: active = growth percent below 10; inactive = the rest.

Tested on: HL-60(TB) leukemia
Assay: NCI-60 one-dose screen, 48 h (100 = growth as untreated, 0 = no growth, -100 = all killed)

Question: How did the growth (10 µM) turn out when `CC(=O)/C=C/c1ccc(N(CCO)Cc2ccc(C(C)(C)C)cc2)cc1` was run?
Answer: 69.6%

Question: What about the growth (100 µM) of the same compound?
Answer: -55.3% (active)

Question: For `O=c1[nH]cc(F)c(=O)[nH]1`, which growth (10 µM) is on record?
Answer: 59.7%

Question: And the growth (25 µM)?
Answer: 47.9%

Question: And the growth (50 µM)?
Answer: 77.6%

Question: With `CC#C[C@]1(O)CC[C@H]2[C@@H]3CCC4=CC(=O)CCC4=C3[C@@H](c3ccc4c(c3)OCO4)C[C@@]21C` as the compound, how does the growth (10 µM) read?
Answer: 67.5%

Question: And the growth (100 µM)?
Answer: -22.9% (active)

Question: With `Cc1[nH]c(-c2nc3ccccc3[nH]2)c(C)c1C(=O)NC(C)C1CCCCC1` (stereo not given) as the compound, how does the growth (10 µM) read?
Answer: 98.3%

Question: And the growth (100 µM)?
Answer: -83.4% (active)

Question: How did the growth (10 µM) turn out when `CCc1ccccc1-n1c(N)c(C#N)c(-c2ccc(OC)c(OC)c2)c(C#N)c1=O` was run?
Answer: 113%

Question: And the growth (100 µM)?
Answer: 122%

Question: Which growth (10 µM unless noted) does the source give for `O=C(c1ccccc1)[C@H]1[C@@H]2CCCN2[C@]2(C(=O)Nc3ccc(F)cc32)[C@]12C(=O)Nc1ccccc12` here?
Answer: 68.3%

Question: Which results are given for `CNC(=O)c1cc(Oc2ccc(CC(=O)Nc3cc(C(C)(C)C)nn3C)cc2)ccn1`?
Answer: growth (1 µM): 85.3%; growth (10 µM): 77%; growth (30 µM): 68.2%

Question: How did the growth (10 µM unless noted) turn out when `O=C(CNc1nnc(-c2cccnc2SCc2ccccc2)s1)Nc1nc(Cl)cc(Cl)n1` was run?
Answer: 96.2%

Question: `Cn1cc(-c2csc(-c3ccc(Cl)cc3)n2)c2cccnc21` was tested. Which growth (10 µM unless noted) did it give?
Answer: 7.96% [100 µM] (active)

Question: What does the source list for `CC(=O)/C=C/c1ccc(OCc2ccc(C(C)(C)C)cc2)cc1`?
Answer: growth (10 µM): 59.5%; growth (100 µM): -32.4% (active)

Question: With `COc1ccc(Cn2cc(Cn3c(=O)c(-c4nc5ccccc5[nH]4)cc4ccccc43)nn2)c(OC)c1OC` as the compound, how does the growth (10 µM unless noted) read?
Answer: 7.75% (active)

Question: With `COc1cc(OC)c2c(c1)c1nc3cc(C)c(C)cc3nc1n2CCN(C)C` as the compound, how does the growth (10 µM unless noted) read?
Answer: 103%

Question: With `CCCCCCCC[C@@H]1N[C@@H](C(=O)OC)Cc2c1[nH]c1ccccc21` as the compound, how does the growth (10 µM unless noted) read?
Answer: 99%

Question: Which results are given for `Cc1c2oc3c(C)ccc(C(=O)N[C@@H]4C(=O)N[C@H](C(C)C)C(=O)N5CCC[C@H]5C(=O)N(C)CC(=O)N(C)[C@@H](C(C)C)C(=O)O[C@H]4C)c3nc-2c(C(=O)N[C@@H]2C(=O)N[C@H](C(C)C)C(=O)N3CCC[C@H]3C(=O)N(C)CC(=O)N(C)[C@@H](C(C)C)C(=O)O[C@H]2C)c(N)c1=O`?
Answer: growth (0.0025 µM): 42.6%; growth (10 µM): -24.3% (active)

Question: What does the source list for `CC(=O)/C=C/c1ccc(N(C)Cc2ccc(C(C)(C)C)cc2)cc1`?
Answer: growth (10 µM): 53.9%; growth (100 µM): -48.9% (active)

Question: With `CN(Cc1cnc2nc(N)nc(N)c2n1)c1ccc(C(=O)N[C@@H](CCC(=O)O)C(=O)O)cc1` as the compound, how does the growth (2.5 µM) read?
Answer: 27%

Question: What about the growth (10 µM) of the same compound?
Answer: 24.1%

Question: Which growth (10 µM unless noted) does the source give for `CCOC(=O)CC(S(=O)(=O)c1ccccc1)S(=O)(=O)c1ccccc1` here?
Answer: 67.9%

Question: Which growth (0.25 µM) does the source give for `CCCCCCCCCCCCCCCc1ccc(Cl)c(O)c1Cl` (tested in a mixture with another compound) here?
Answer: 18.3%

Question: And the growth (10 µM)?
Answer: 118%

Question: `ClCc1ccc(-c2ccc(Cn3cnc4nc(Cl)nc(Cl)c43)cc2)cc1` was tested. Which growth (10 µM unless noted) did it give?
Answer: -78.9% (active)

Question: `O=C(O)/C(=C\c1ccc(Cl)cc1)c1ccc(Cl)cc1` was tested. Which growth (10 µM unless noted) did it give?
Answer: 53.3%

Question: Which results are given for `O=C(/C=C/c1cccc(Oc2ccc(Cl)cc2)c1)c1ccccc1`?
Answer: growth (10 µM): 73.9%; growth (100 µM): -51.8% (active)

Question: What does the source list for `CCN(Cc1ccccc1)c1ccc(/C=C2\COc3ccccc3C2=O)cc1`?
Answer: growth (10 µM): 78.3%; growth (100 µM): 8.32% (active)

Question: With `CN(C)CCNc1ncc(F)c(-c2cnc3cc(-c4cnn(C)c4)ccn23)n1` as the compound, how does the growth (0.005 µM) read?
Answer: 101%

Question: And the growth (30 µM)?
Answer: 4.9% (active)

Question: Which results are given for `S=P(N1CC1)(N1CC1)N1CC1`?
Answer: growth (10 µM): 99.5% and 32.7%; growth (100 µM): 9.95% (active)

Question: Which results are given for `O=C(O)c1c(Cl)c(Cl)c(Cl)c(Cl)c1-c1c2cc(I)c(=O)c(I)c-2oc2c(I)c(O)c(I)cc12`?
Answer: growth (10 µM): 103% and 104% and 109%; growth (100 µM): -52.2% (active)

Question: With `COc1ccc(C(=O)/C=C/c2ccc(OCc3cccc(C(F)(F)F)c3)c(OC)c2)cc1OC` as the compound, how does the growth (10 µM) read?
Answer: 36.4%

Question: What about the growth (100 µM) of the same compound?
Answer: -17.8% (active)

Question: For `Cc1cccc(/C=C\C(=O)c2ccc(Cl)cc2)c1`, which growth (10 µM unless noted) is on record?
Answer: 90.1% and 61.3%

Question: How did the growth (10 µM) turn out when `CC1(C)OB(c2ccc(Cn3cc(F)c(=O)[nH]c3=O)cc2)OC1(C)C` was run?
Answer: 97.7%

Question: What about the growth (50 µM) of the same compound?
Answer: 32.5%

Question: For `COC(=O)Nc1nc2ccc(C(=O)c3ccccc3)cc2[nH]1`, which growth (10 µM unless noted) is on record?
Answer: 7.13% (active) and -59.3% (active) and -3.38% (active)

Question: Which growth (10 µM) does the source give for `CC(C)(C)c1cc(NC(=O)Cc2ccc(-c3cnc4cc(-c5cnn(CCN6CCOCC6)c5)ccc4n3)cc2)no1` here?
Answer: 4.17% (active)

Question: And the growth (30 µM)?
Answer: 6.45% (active)

Question: How did the growth (10 µM) turn out when `S=c1nc[nH]c2nc[nH]c12` was run?
Answer: 13.8%

Question: What about the growth (50 µM) of the same compound?
Answer: 12.6%

Question: `CC(=O)O[C@H]1C(=O)[C@@]2(C)[C@H]([C@H](OC(=O)c3ccccc3)[C@]3(O)C[C@H](OC(=O)[C@H](O)[C@@H](NC(=O)c4ccccc4)c4ccccc4)C(C)=C1C3(C)C)[C@]1(OC(C)=O)CO[C@@H]1C[C@@H]2O` was tested. Which growth (0.01 µM) did it give?
Answer: -8.36% (active)

Question: What about the growth (2.5 µM) of the same compound?
Answer: -43.6% (active)

Question: What about the growth (5 µM) of the same compound?
Answer: -42.4% (active)

Question: And the growth (10 µM)?
Answer: -12.3% (active) and -35.8% (active)

Question: `COc1cc(NS(C)(=O)=O)ccc1Nc1c2ccccc2nc2ccccc12` was tested. Which growth (2.5 µM) did it give?
Answer: -0.933% (active)

Question: What about the growth (10 µM) of the same compound?
Answer: -43.9% (active) and -9.61% (active) and -4.58% (active)

Question: `COc1ccc(/C=C2\N=C3SC=C(N)N3C2=O)cc1` was tested. Which growth (10 µM unless noted) did it give?
Answer: -40% (active)

Question: How did the growth (10 µM) turn out when `O=C(O)c1sccc1O` was run?
Answer: 62.6%

Question: And the growth (100 µM)?
Answer: 3.63% (active)

Question: `CC/C(=C(\c1ccccc1)c1ccc(OCCN(C)C)cc1)c1ccccc1` was tested. Which growth (10 µM) did it give?
Answer: 39.6%

Question: And the growth (12.5 µM)?
Answer: -57.1% (active)

Question: For `O=C1CCCN1c1cccc2cccnc12`, which growth (10 µM unless noted) is on record?
Answer: 101%

Question: Which growth (10 µM) does the source give for `COc1ccc(C(=O)/C=C/c2ccc(OCc3ccc(Cl)cc3)cc2)cc1OC` here?
Answer: 81.2%

Question: What about the growth (100 µM) of the same compound?
Answer: 18.7%

Question: What does the source list for `COc1cccc2c1C(=O)c1c(O)c3c(c(O)c1C2=O)C[C@@](O)(C(=O)CO)C[C@@H]3OC1CC(N)C(O)C(C)O1` (stereo not given in full)?
Answer: growth (0.0025 µM): 100%; growth (2.5 µM): 81.9%; growth (10 µM): -21.8% (active)
